# Data as given in the supplement of paper PMC6555819.
# Tested on: RXRa DBDmut IVT, anti-RXR (DBD mutation: RXRa K156A/R161A, NR concentration 90 nM)
# Experiment: PBM binding z-score (relative to random genomic background probes); higher = stronger binding; sequences stand for … in GC…GCGATTGACAGCGTAGAATGAAGG
# Outline: (§1)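 On custom Agilent 4×180K arrays, double-stranded probes with 34-nt variable regions carried direct-repeat seeds, single-nucleotide variants, half-site ablations or random human genomic background. Ligand-free nuclear receptor dimers were applied for 1 h, and binding was read with antibodies against each partner (one per run). Binding z-scores come from regression-normalized fluorescence, with the random background probes as reference.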
row,Sequence,PBM binding z-score
1,CCTAGCAGGCCAGGGGCACTCAAGCATTTCGCTT,-1.12
2,ATCTCTAGGTAAGGTTCAGTGAAAGATCGATAGA,1.35
3,ATAGAAAGGTCGAGGTGAGTATAGAGAAAGGGAA,0.887
4,GCATATAGGTAATACAAGGGGAAAGTCCGATTGT,0.734
5,CCTACTTGGTCAGGAGGTCACACACCGGATATGA,0.751
6,CGTCCAAGGTCCTAGGAGGTCAGTGAAGACAGAT,0.216
7,AATACAGGGTCATCGTCGGCCAGAGTACGCACAG,3.4
8,CAGCGTAGGTCAGGGCCAGTATAGGAGGAACGTT,-0.29
9,CAAACTAGGTCACGATAGGTCAAAGTCGAATGAC,2.13
10,AGAACGAGGGCACGCTGAGTTCATAGCAGAGTAG,3.17
11,ATATGTAGGGTATCGGGTCATTCAGTTTGCGCAT,1.43
12,TCATATAGGTAAACGGTGAAAGTCGGTGTGGTAA,1.47
13,TCGAGTAGGTTAGGGGCATACAGAATGGCGTCGA,0.367
14,TAGCCTAGGTCATTCAGGGGACAGTATAGAAAGC,2.35
15,TCAGACAGGTGAAGGTACCTCAGGTACGCAGTCG,1.1
16,CCTACTAGGCCATTCAGAGGTCATTGATCATATG,2.14
17,ATATGTAGGTTACATCCGGGTCGTTCAGGCTATG,1.22
18,TCTTGTAGATCAGAAGGTTAAGAAAGCTGGCCAA,0.89
19,TGATATAGGTAAAGGTGAAAGTCGAACGATATGA,-0.501
20,ACTAGCAGGCCAAGGGTCACTCTAGATTAGTCCG,0.668

row,Sequence,PBM binding z-score
1,GGAACGAGGCCAAAGTTGATAGCATCTGTCGACG,0.917
2,CGAACTAGGTCATTGACAGGAGAGTGAATAGTAA,2.21
3,TAGCCTAGGTCATTCAGGGGCCTGTATAGAAAGC,1.75
4,TGTTGTAGATCAAGCAGGTTAAGAAAGCCTGAGT,-1.02
5,CCGACTGGGGCAAGGTTACCCTAACGCACAGCCA,-0.485
6,TCGAGTAGGTTACCACTGGGGCATTCAGCTTTCT,0.044
7,TATACAGGGTCAAAGGCTAGAGTACGAATGTCGA,2.73
8,TCATATAGGTAAATGCTAGGTAAAAGTCCGATCT,1.76
9,GGTACGAGGGCAAGTTGATAGCAGAGTTTGATGG,2.31
10,TCATATAGGTAAATGCTAGGTGAAAGTGCGATCT,1.55
11,AATACAGGGTCATCGTAGACCAGAGTACGCACAG,3.73
12,TATCCAGGGTCAAAGGCCAGAGTACGAATGTCGA,2.94
13,CCTACTGGGCCATCAGATCATTGATATCAACGTT,0.0432
14,CGTCCAAGGTCAAGGTCCGTGAAAGAGACTCGAA,3.57
15,TCGAGTAGGTTACCGATGGGGCATTCAGCTTTCT,0.165
16,TCATATAGGTAAAGGGTGAAAGTCGGTGTGGTAA,1.84
17,CAAACTTGGTCACCGGAAGGTCAAAGTCCGCATG,0.79
18,TCTATTAGTTGATTAGGGCAACTGAAACAGCGGA,0.885
19,CAAATTAGGTCAAGGTCAAAGTCGGTTTGTGCCA,3.32

# Tested on: RXRa homodimer (NR concentration 180 nM)
# Experiment: as above
# Outline: as §1
row,Sequence,PBM binding z-score
1,CCTAGCAGGCCAGGGGCACTCAAGCATTTCGCTT,-0.341
2,ATCTCTAGGTAAGGTTCAGTGAAAGATCGATAGA,0.69
3,ATAGAAAGGTCGAGGTGAGTATAGAGAAAGGGAA,4.17
4,GCATATAGGTAATACAAGGGGAAAGTCCGATTGT,0.3
5,CCTACTTGGTCAGGAGGTCACACACCGGATATGA,5.02
6,CGTCCAAGGTCCTAGGAGGTCAGTGAAGACAGAT,2.14
7,AATACAGGGTCATCGTCGGCCAGAGTACGCACAG,6.37
8,CAGCGTAGGTCAGGGCCAGTATAGGAGGAACGTT,2.04
9,CAAACTAGGTCACGATAGGTCAAAGTCGAATGAC,5.99
10,AGAACGAGGGCACGCTGAGTTCATAGCAGAGTAG,3.08
11,ATATGTAGGGTATCGGGTCATTCAGTTTGCGCAT,2.76
12,TCATATAGGTAAACGGTGAAAGTCGGTGTGGTAA,0.601
13,TCGAGTAGGTTAGGGGCATACAGAATGGCGTCGA,1
14,TAGCCTAGGTCATTCAGGGGACAGTATAGAAAGC,2.9
15,TCAGACAGGTGAAGGTACCTCAGGTACGCAGTCG,1.05
16,CCTACTAGGCCATTCAGAGGTCATTGATCATATG,4.11
17,ATATGTAGGTTACATCCGGGTCGTTCAGGCTATG,1.54
18,TCTTGTAGATCAGAAGGTTAAGAAAGCTGGCCAA,1.31
19,TGATATAGGTAAAGGTGAAAGTCGAACGATATGA,2.09
20,ACTAGCAGGCCAAGGGTCACTCTAGATTAGTCCG,3.3

row,Sequence,PBM binding z-score
1,GGAACGAGGCCAAAGTTGATAGCATCTGTCGACG,0.814
2,CGAACTAGGTCATTGACAGGAGAGTGAATAGTAA,2.23
3,TAGCCTAGGTCATTCAGGGGCCTGTATAGAAAGC,2.48
4,TGTTGTAGATCAAGCAGGTTAAGAAAGCCTGAGT,-0.024
5,CCGACTGGGGCAAGGTTACCCTAACGCACAGCCA,1.08
6,TCGAGTAGGTTACCACTGGGGCATTCAGCTTTCT,0.129
7,TATACAGGGTCAAAGGCTAGAGTACGAATGTCGA,6.82
8,TCATATAGGTAAATGCTAGGTAAAAGTCCGATCT,0.806
9,GGTACGAGGGCAAGTTGATAGCAGAGTTTGATGG,0.941
10,TCATATAGGTAAATGCTAGGTGAAAGTGCGATCT,1
11,AATACAGGGTCATCGTAGACCAGAGTACGCACAG,6.72
12,TATCCAGGGTCAAAGGCCAGAGTACGAATGTCGA,7.51
13,CCTACTGGGCCATCAGATCATTGATATCAACGTT,-0.148
14,CGTCCAAGGTCAAGGTCCGTGAAAGAGACTCGAA,5.96
15,TCGAGTAGGTTACCGATGGGGCATTCAGCTTTCT,0.626
16,TCATATAGGTAAAGGGTGAAAGTCGGTGTGGTAA,2.24
17,CAAACTTGGTCACCGGAAGGTCAAAGTCCGCATG,4.16
18,TCTATTAGTTGATTAGGGCAACTGAAACAGCGGA,0.275
19,CAAATTAGGTCAAGGTCAAAGTCGGTTTGTGCCA,6.65
